Bioassay records: PubChem BioAssay, Sanford-Burnham Center for Chemical Genomics
CYP2C19 act: human CYP2C19 activators, primary screen, biochemical, luminescence; AID 1025, 2008; recombinant CYP2C19, luciferin-H EGE luminescence; stronger effect = higher value; 0 = fully inhibited enzyme, 1 = untreated enzyme; 96,000 tested, under 10 active; activation factor at 5 µM;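 active = activation factor of at least 2 at 5 µM in the primary screen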;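 also: 0 = wells with 2.5 mM tranylcypromine and 1 = vehicle-only wells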
Target sequence (P33261 whole entry, looked up): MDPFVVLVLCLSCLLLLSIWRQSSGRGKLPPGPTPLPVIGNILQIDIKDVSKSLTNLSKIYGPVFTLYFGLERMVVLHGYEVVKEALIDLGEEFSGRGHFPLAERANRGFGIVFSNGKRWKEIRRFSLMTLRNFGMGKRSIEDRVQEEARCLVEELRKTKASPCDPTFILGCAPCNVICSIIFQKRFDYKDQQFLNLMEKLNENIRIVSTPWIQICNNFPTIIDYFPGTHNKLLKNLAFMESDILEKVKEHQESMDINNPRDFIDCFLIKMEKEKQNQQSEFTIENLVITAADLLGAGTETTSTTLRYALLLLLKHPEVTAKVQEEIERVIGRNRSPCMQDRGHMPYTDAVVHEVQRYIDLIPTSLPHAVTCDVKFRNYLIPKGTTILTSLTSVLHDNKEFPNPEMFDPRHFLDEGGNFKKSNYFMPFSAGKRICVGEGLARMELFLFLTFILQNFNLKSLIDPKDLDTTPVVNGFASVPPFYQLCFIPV
CD11b adhes inh: inhibitors of CD11b/CD18 adhesion to fibrinogen, primary screen, K562 cells, luminescence; Integrin beta-2 (Homo sapiens) + Integrin alpha-M (Homo sapiens), P05107+P11215; ATPlite luminescence; Mn2+ added to activate the integrin; inhibition, % at 10 µM; actives 0.54% (n = 93,000);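 active = primary inhibition of 50% or more at 10 µM, then 40% or more on retest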
CYP2C19 inhib: blockers of cytochrome P450 2C19 activity – biochemical, luminescence, ADME assay, primary screen | P33261 | CYP2C19 Supersomes, luciferin-H EGE luminescence, 30 min | inhibition, % at 5 µM | actives 21% (n = 96,000) | AID 778, 2007;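 active = CYP2C19 inhibition above a set limit at 5 µM in the primary screen, cut at about 50% in these data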;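 also: plate controls were negative control wells for no effect and 2.5 mM tranylcypromine positive control for full effect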
CYP2C9 inhib: blockers of cytochrome P450 2C9 activity – biochemical, luminescence, ADME assay, primary screen | P11712 | CYP2C9 Supersomes, luciferin-H conversion | inhibition, % at 5 µM | actives 20% (n = 96,000) | AID 777, 2007;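 active = blocking of liver enzyme CYP2C9 beyond about 50% at 5 µM, limit read from the data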
CYP2C9 activ: human CYP2C9 activators, primary screen, biochemical, luminescence. activation factor at 5 µM. recombinant CYP2C9, luciferin-H conversion; stronger effect = higher value; factor 1 = untreated enzyme, 0 = blocked. actives 1.4% (n = 96,000);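 active = activation factor of 2 or more for CYP2C9 at a 5 µM dose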;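 also: 0 = sulfaphenazole-blocked wells and 1 = vehicle-only wells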
Mac1 fbg enh: enhancers of CD11b/CD18 adhesion to fibrinogen, primary screen, K562 cells, luminescence; Integrin beta-2 (Homo sapiens) + Integrin alpha-M (Homo sapiens), P05107+P11215; ATPlite luminescence; activation, % at 10 µM; actives 0.07% (n = 93,000);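 active = 10 µM primary screen giving 50% or more activity, confirmed by 40% or more on retest at that dose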
* hit, by the source's call; x = not tested or not shown. This is a sample that favours compounds with a hit; in the whole collection about 28% have one here.

SMILES	CYP2C19 act	CD11b adhes inh	CYP2C19 inhib	CYP2C9 inhib	CYP2C9 activ	Mac1 fbg enh
Cc1onc(-c2ccccc2Cl)c1C(=O)NCc1nc(-c2ccccc2)no1	0.3	13.8	66.9*	41.1	0.6	5.5
O=C(c1c(F)cccc1F)N1CCN(c2ncccn2)CC1	0.8	-4.8	23.0	65.3*	0.3	-2.9
CS(=O)(=O)N(CCc1ccccc1)CC(=O)N1CCN(c2ccccc2F)CC1	0.8	x	22.1	26.7	0.7	-6.0
COc1ccc(S(=O)(=O)Cc2ccc(C(=O)NCc3ccc(F)cc3)o2)cc1	0.8	9.9	18.2	63.6*	0.4	-6.0
O=S(=O)(Nc1ccc(Cc2ccncc2)cc1)N1CCCC1	0	-17.1	100.0*	97.1*	0	4.7
O=C(COc1ccc(Cl)cc1Cl)NC1CCSC1=O (centres undefined)	0	12.5	95.7*	60.2*	0.4	6.2
COc1ccc(CN(CC2CCCO2)S(=O)(=O)c2ccc(C(=O)O)cc2)cc1OC (centres undefined)	1.1	-7.8	-12.9	-11.6	1.1	-5.6
c1ccc(-c2cc(N3CCCCCC3)n[nH]2)cc1	0.8	-35.5	21.6	23.5	0.8	0.3
Cc1cc2c(c(=O)o1)C1(C(=O)N(C)c3ccccc31)C(C#N)=C(N)O2 (centres undefined)	1	2.0	2.3	7.9	0.9	-0.7
CCOCCCNC(=O)N[C@@H](Cc1ccccc1)C(=O)OC	1	-10.9	-1.1	-16.7	1.2	1.8
C=CCNC(=O)C(=O)NN=C1CCN(C)CC1	1.1	-4.6	-7.5	-4.1	1	-2.8
N#Cc1nc(-c2ccc(Cl)cc2)oc1NCCc1ccccn1	0.8	-36.9	17.2	13.6	0.9	-1.0
CN(CC(=O)NCc1ccncc1)S(=O)(=O)c1ccc(F)cc1	0.1	-0.2	90.8*	82.3*	0.2	-2.4
CC(=O)Nc1ccc(OCC(=O)c2cc(C)ccc2C)cc1	0.7	-19.9	33.4	-15.1	1.2	-1.5
CC1CCc2c(sc3ncn4c(SCC(=O)NCc5ccco5)nnc4c23)C1 (centres undefined)	0.6	-7.2	36.2	58.1*	0.4	-1.8
COc1cccc(-n2nnnc2SCC(=O)NC2CCCC2)c1	0.6	-13.1	43.5	-98.2	2*	-3.7
O=C(c1ccccc1)c1cc(F)c(N2CCOCC2)cc1Cl	0.4	-2.7	59.3*	-16.8	1.2	11.7
Cc1cc(C)n2nc(-c3cnn(C)c3C(F)(F)F)c(Cl)c2n1	0.7	x	29.8	27.9	0.7	x
CCOC(=O)c1[nH]c(C)c(C(=O)OCCOc2cccc(C)c2)c1C	x	8.8	x	x	x	-0.6
O=C1CCCC2=C1C(Cc1ccccc1)C1=C(CCCC1=O)O2	0.2	-9.4	81.6*	23.1	0.8	-5.8
COCCNC(=O)C(C)OC(=O)c1cc2sccc2n1C (centres undefined)	0.5	-25.3	49.6	-9.2	1.1	2.9
CC(=O)Nc1ccc(S(=O)(=O)Oc2ccc(N3C(=O)C4CCCCC4C3=O)cc2)cc1 (centres undefined)	0.7	9.2	26.0	46.9	0.5	-5.0
Cc1nnc(SCc2cnc(-c3ccc(C(C)C)cc3)s2)n1C	0.9	69.8*	8.4	7.8	0.9	-5.7
O=C(CCc1ccccc1)Nc1ccc(NC(=O)c2ccco2)nc1	0.8	-1.1	17.2	25.2	0.7	-3.5
CC(C)C(=O)Nc1nnc(SCC(=O)NCc2ccco2)s1	x	-19.9	x	x	x	1.0
COc1ccc(-c2noc(C3CCCN(S(=O)(=O)c4cccc(Cl)c4)C3)n2)cc1OC (centres undefined)	0.1	3.5	94.3*	86.8*	0.1	-2.9
COc1ccc(CCNC(=O)COc2ccc(S(=O)(=O)N3CCOCC3)cc2)cc1OC	0.9	25.7	14.9	50.3*	0.5	-3.6
